An excerpt weighted towards active compounds, which were near 3.5% of everything screened.
TEAD-YAP block: TEAD-YAP interaction inhibition | hit rate 1.4% among 640,000 | inhibition, % at 9.12 µM | HEK-TIYL cells, TEAD-Gal4/YAP UAS-luciferase luminescence; in the data active = inhibition above about 32%;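 note: 0% = median of test compound wells and 100% = reference inhibitor wells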
GPR151 ag: activates the human receptor GPR151; activation, % at 11.2 µM; PathHunter beta-arrestin GPR151 cells, luminescence; Q8TDV0; AID 1508602; hit rate 1% among 650,000; in the data active = activation above about 4.9%;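 note: 0% = median of compound wells and 100% = cells with positive control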
FBW7 activator: activators of human E3 ligase FBW7. AlphaScreen FBW7–phospho-cyclin E peptide binding, activator screen. hit rate 0.13% among 650,000. normalized activity (activation), % at 26.1 µM; in the data active = normalized activity above about 1.9%;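 note: purified mutant Fbw7 with reduced substrate affinity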
Target sequence (Q969H0 whole entry, looked up): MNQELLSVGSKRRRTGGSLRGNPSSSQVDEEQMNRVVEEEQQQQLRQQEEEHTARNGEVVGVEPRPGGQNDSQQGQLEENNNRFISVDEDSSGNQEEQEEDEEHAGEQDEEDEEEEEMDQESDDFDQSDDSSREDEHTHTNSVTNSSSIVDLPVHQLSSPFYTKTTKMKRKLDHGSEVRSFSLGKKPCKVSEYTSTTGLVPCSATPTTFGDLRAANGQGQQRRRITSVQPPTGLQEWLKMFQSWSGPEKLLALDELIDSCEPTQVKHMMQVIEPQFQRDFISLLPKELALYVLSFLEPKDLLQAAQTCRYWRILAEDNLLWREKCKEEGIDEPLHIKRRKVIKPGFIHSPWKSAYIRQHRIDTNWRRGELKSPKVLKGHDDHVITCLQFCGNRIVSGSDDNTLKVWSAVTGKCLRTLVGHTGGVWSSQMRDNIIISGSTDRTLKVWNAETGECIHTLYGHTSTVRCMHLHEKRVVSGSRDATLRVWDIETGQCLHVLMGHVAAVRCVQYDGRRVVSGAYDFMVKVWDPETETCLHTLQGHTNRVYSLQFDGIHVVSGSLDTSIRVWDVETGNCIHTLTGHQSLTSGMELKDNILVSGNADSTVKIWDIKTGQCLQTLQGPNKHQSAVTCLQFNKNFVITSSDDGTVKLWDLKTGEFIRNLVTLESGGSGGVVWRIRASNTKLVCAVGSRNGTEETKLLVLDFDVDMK
MITF inh: inhibitors of human MITF. inhibition, % at 2.6 µM. O75030. hit rate 0.91% among 650,000. AlphaScreen MITF homodimerization, bead proximity signal; in the data active = inhibition above about 50%;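 note: 0% = vehicle wells with protein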
The depositor's hits bear a star; ! = not confirmed by another sample.

SMILES	TEAD-YAP block	GPR151 ag	FBW7 activator	MITF inh
CC(=O)N1CCc2cc(S(=O)(=O)Nc3ccc(C(C)C)cc3)ccc21	7.2	-0.9	0.1	12.8
COc1cc(CNc2nccn3c(-c4cccc(O)c4)cnc23)cc(OC)c1OC	0.0	0.6	2.1*	-1.1
CCC(=O)NC(c1ccc(OC)cc1)c1c(O)ccc2ccccc12 (stereo not drawn)	51.8*	-0.2	-0.2	-11.7
Cc1ccc(Nc2nc(-c3c(C)nc4ncccn34)cs2)cc1	59.7*	-1.0	-0.1	9.4
CCOc1ccccc1NC(=O)CN(C(=O)N1CCN(C)CC1)S(=O)(=O)c1ccc(C)cc1	-6.7	1.4	0.1	-5.3
COC(=O)c1ccc(N2C(=O)/C(=C/c3ccc(-c4ccc(Br)cc4)o3)C=C2c2ccccc2)cc1	-7.2	1.4	-0.1	-8.2
N#Cc1c(/N=C/c2ccc(O)cc2O)sc2c1CCCC2	61.4*	0.9	-0.1	5.0
CC(COc1ccc2ccccc2c1)Nc1cc(Cl)ncn1 (stereo not drawn)	1.7	-0.6	0.1	17.5
CCC(C)(C)C(=O)Nc1ccc(S(=O)(=O)N2CCC(C)CC2)cc1	11.2	-0.8	2.2*	14.9
COc1ccnc(Cn2nc3c4c(C)c(C)sc4nc(C(C)C)n3c2=O)c1OC	-7.3	-0.1	-0.2	-12.3
CCOC(=O)Cc1ccc(N(Cc2ccccc2)S(=O)(=O)c2cccc([N+](=O)[O-])c2)cc1	-4.8	-0.1	0.0	9.6
CC1(Cc2ccc3c(c2)OCO3)C(=O)Nc2ccc(-c3cccnc3)cc21 (stereo not drawn)	42.1*	0.7	0.2	10.6
Cc1nn(C)cc1C(C)NC(=S)Nc1ccc(S(N)(=O)=O)cc1 (stereo not drawn)	4.9	1.1	-0.2	11.7
C=CCNC(=O)c1ccc(S(=O)(=O)c2ccc(F)cc2)c([N+](=O)[O-])c1	34.2*	0.8	0.0	13.3
C/C(=N\NC(=O)c1ccccc1O)c1cccs1	37.5*	-1.1	0.1	7.4
O=C(/C=C/c1ccc2c(c1)OCO2)Nc1ccccc1C(=O)O	46.7*	-6.7	0.0	20.3
O=C(O)CCN1C(=O)/C(=C/c2ccc([N+](=O)[O-])o2)SC1=S	20.9	-1.0	-0.2	56.3*
NC(=O)N/N=C/c1c2ccccc2cc2ccccc12	3.4	1.2	2.0*	16.6
O=[N+]([O-])c1ccc2c(c1)C1C=CCC1C(c1ccc(S(=O)(=O)N3CCOCC3)cc1)N2 (stereo not drawn)	41.6*	-0.5	-0.1	4.8
N#Cc1c(-c2ccc(Cl)cc2)cc(-c2ccccc2)nc1N	2.0	-0.4	0.0	10.0
COc1ccc(-c2nc(-c3ccccn3)no2)cc1	96.6*	-11.6	-0.1	-5.7
COC(=O)C1=C(C)Nc2ncnn2C1c1ccc(OC)c(Br)c1 (stereo not drawn)	32.1*	0.7	0.2	2.4
COc1cc(CN2CCN(c3ccccc3OC)CC2)c([N+](=O)[O-])cc1OC	1.9	0.3	0.1	20.8
C/C(=N\N=C1/NC(=O)C(C)S1)c1ccc(C)cc1 (stereo not drawn)	47.2*	-0.4	-0.5	-0.9
COC(=O)Nc1ccc(S(=O)(=O)N2c3ccccc3CCC2C)cc1 (stereo not drawn)	52.6*	1.4	0.1	-8.1
SMILES	TEAD-YAP block	GPR151 ag	FBW7 activator	MITF inh
Clc1ccc(CSc2ncccn2)c(Cl)c1	-16.2	-0.1	-0.1	0.4
COC(=O)COc1ccc(NC(=O)C(c2ccccc2)c2ccccc2)cc1	-3.6	1.1	0.5	16.9
COCCn1c(C)cc(C(=O)CN2C(=O)NC(C)(c3ccc(C(C)(C)C)cc3)C2=O)c1C (stereo not drawn)	36.4*	0.6	-0.1	2.4
COc1cc(OC)c(OC)cc1CNc1nc(C)c(-c2ccn(CCO)n2)s1	37.1*	-0.3	-0.1	14.7
O=P(O)(O)C(NCc1ccccc1)c1cn(-c2ccccc2)nc1-c1cccnc1 (stereo not drawn)	4.5	-1.4	0.0	4.3
O=C1CCCC2=C1C(c1ccc(F)c(Oc3ccccc3)c1)Nc1ccc(C(=O)c3ccccc3)cc1N2 (stereo not drawn)	8.3	1.6	-0.1	2.3
COc1cc(/C=C2/C(=N)N3N=C(Cc4ccccc4)SC3=NC2=O)ccc1OCCOc1ccccc1	-9.0	-1.1	0.0	10.7
COc1ccc(CN2CCN(C(=O)c3ccc(F)cc3)CC2)c(OC)c1	-2.8	-0.6	-0.2	48.5
Cc1nn(C)c(C)c1-c1cccc(C(N)=O)c1	-0.4	-0.4	0.2	-5.1
COC(=O)c1ccc(NC(=O)CCNCc2ccco2)cc1	3.3	-1.3	-0.2	-17.2
COc1ccc(C2C3=C(CCCC3=O)Nc3[nH]c(=O)[nH]c(=O)c32)cc1 (stereo not drawn)	-3.4	0.6	-0.1	-4.0
COc1cc(C(=O)N/N=C/c2cc(Br)cc(Cl)c2O)cc(OC)c1OC	58.2*	0.5	-1.0	26.8
COC(=O)CSc1cccc2cccnc12	-3.1	-0.2	-0.7	-10.6
COc1cc(OC)cc(-n2nc(C(=O)N3CCCCCC3)c3ccccc3c2=O)c1	-3.3	1.4	0.1	0.4
CC(=O)c1ccc(-c2ccc(C=C3C(=O)N(C)C(=S)N(C)C3=O)o2)cc1	-13.5	-1.0	-0.2	-4.6
O=C(NC1CC1)c1ccc(-c2nc(Nc3ccc(Oc4ccccc4)cc3)c3ncn(-c4ccsc4)c3n2)cc1	-1.9	1.1	-0.1	13.6
COc1ccc(CNc2ccc3ncc(-c4cccc(CO)c4)n3n2)cc1	32.8*	-0.7	-0.1	-21.5
COc1ccc(CNc2ncc(-c3cccc4ncccc34)n3ccnc23)cc1	-10.3	0.6	0.1	20.6
CNC(=O)c1ccc(-c2ccc(C)c(C)c2)nc1NCCOC	-42.0	0.8	0.3	9.4
COc1cccc2cc(C(=O)NC(C)Cc3ccco3)oc12 (stereo not drawn)	1.1	-0.3	-0.1	3.8
CS(=O)(=O)N1CCN=C1SCc1ccc(Cl)cc1	4.7	-1.5	0.2	7.3
COc1ccc(-c2cnc3ccc(NCc4ccccn4)nn23)cc1	45.3*	-0.7	1.5	-7.8
COc1ccc(/C=C2\SC(=O)N(CCC(=O)O)C2=O)c(OC)c1	63.9*	0.4	-0.2	10.4
Cc1cc(C)n(Cc2cccc(F)c2)c(=O)c1C#N	3.1	0.3	0.1	0.2
Cc1ccc2c(c1)-c1c(cnn1CC(=O)NCCOC13CC4CC(C)(CC(C)(C4)C1)C3)CO2	11.3	-0.2	0.0	-0.5
SMILES	TEAD-YAP block	GPR151 ag	FBW7 activator	MITF inh
Cc1ccc(C(=O)N/N=C/c2cc(Br)ccc2O)cn1	49.9*	0.4	-0.6	83.8*
COc1ccc(S(=O)(=O)Nc2cc3c(cc2C(C)=O)OCO3)cc1[N+](=O)[O-]	-6.9	1.2	0.1	0.0
O=[N+]([O-])c1ccc(S(=O)(=O)Nc2ccc(-c3nc4ccccc4[nH]3)cc2)cc1	-18.4	0.0	-0.1	-4.3
COC(CNC(=O)CCc1c(C)nc2cc(-c3ccc(Cl)cc3)nn2c1C)OC	-10.2	0.6	0.2	14.9
Cc1cnc(Nc2cccc(N(C)C)c2)nc1Nc1ccccc1	45.7*	1.1	-0.1	13.2
O=C(CSc1nc2[nH]ncc2c(=O)n1-c1ccccc1)Nc1ccc(C(F)(F)F)cc1	25.1	0.1	0.4	-13.6
COc1cc(/C=C2/SC(=S)N(CCC(=O)O)C2=O)ccc1O	32.5*	-6.5	-0.2	23.3
O=C(CSc1nnc(-c2ccco2)c(-c2ccco2)n1)Nc1ccc(C(=O)O)cc1	1.1	0.4	-0.5	73.5*
COc1cccc(CN2CCC(C(=O)N3CCc4ccccc4C3)CC2)c1O	1.0	1.1	0.7	50.7*
O=C(NC1CC1)c1ccc(-c2nc(NCCO)c3ncn(-c4ccccc4)c3n2)cc1	67.8*	-0.1	0.3	10.0

Source: PubChem BioAssay
